# Most compounds without a hit are left out; they make up all but 10% or so of the library.
# G9a block: blocks human histone lysine methyltransferase G9a | Q96KQ7 | G9a H3K9 monomethylation, AlphaScreen, 2 h | Potency, µM (top dose mostly 102 µM), for inactives: top-dose activity, negative = inhibition, hits mostly inhibitors | 8.8% of 350,000 active | AID 504332; also: % is scaled to controls: 0 for no effect and ±100 for the full control effect; nearly all actives have a fitted effect of over 75% in size
# Target sequence (Q96KQ7 913-1193 limits assumed): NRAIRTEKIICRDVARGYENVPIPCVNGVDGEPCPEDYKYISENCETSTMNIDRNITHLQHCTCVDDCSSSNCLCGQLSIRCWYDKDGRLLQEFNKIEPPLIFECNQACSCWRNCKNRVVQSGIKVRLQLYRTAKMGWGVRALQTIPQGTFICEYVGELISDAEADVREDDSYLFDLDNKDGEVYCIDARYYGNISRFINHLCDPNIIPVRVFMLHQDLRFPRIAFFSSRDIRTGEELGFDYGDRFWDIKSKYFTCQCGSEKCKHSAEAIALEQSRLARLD
#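 G9a (20 nM) preincubated 15 min RT with compounds, then 500 nM biotinylated H3K9 peptide and 20 uM SAM added; 2 h RT reaction. Monomethyl-H3K9 product detected by AlphaScreen with anti-H3K9me1 antibody, streptavidin donor and anti-rabbit IgG acceptor beads.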
# JMJD2A Tudor: JMJD2A Tudor domain (human) inhibition. O75164. AlphaScreen JMJD2A-Tudor / H3K4me3 peptide binding. Potency, µM (titrated, usually from 114 µM), for the others: top-dose activity change, negative = inhibition, hits mostly inhibitors. 4.4% of 390,000 active. AID 504339; also: % is scaled to controls: 0 for no effect and ±100 for the full control effect; nearly all actives have a fitted effect of over 50% in size
# GLS inh: blocks human kidney-isoform glutaminase activity. Potency, µM (series often up to 45.5 µM), inactives show top-dose activity change, negative = inhibition, actives largely listed as inhibitors. GLS enzymatic activity, qHTS titration. AID 624170. O94925. 0.21% of 410,000 active; also: % is scaled to controls: 0 for no effect and ±100 for the full control effect
#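 Read-out is an Amplex red fluorescence increase coupled through glutamate oxidase and HRP, measured before and after 30 min room-temperature incubation. hKGA is in 45 mM KH2PO4 (pH 8.2) with 0.02% Tween-20; glutamine added as 1mM solution.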
# BAZ2B inh: blocks human BAZ2B | AID 504333 | Potency, µM (highest dose often 114 µM), inactives show top-dose activity change, negative = inhibition, usual class: inhibitors | Q9UIF8 | AlphaScreen BAZ2B-H3K14Ac peptide displacement | 4.4% of 360,000 active; also: % is scaled to controls: 0 for no effect and ±100 for the full control effect; nearly all actives have a fitted effect of over 60% in size
#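 Complex of BAZ2B and biotin-H3K14Ac (50 nM apiece) forms over 30 min at RT, then faces library compounds up to 110 uM for another 30 min; AlphaScreen beads added, 20 min dark incubation, luminescence read.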
# HP1b binding inh: blocks HP1-beta chromodomain binding to methylated histone tails. P83916. AlphaScreen HP1-beta / biotin-H3K9me3 peptide binding. Potency, µM (series often up to 114 µM), without a hit: at the highest dose activity change, negative = inhibition, hits mostly inhibitors. 0.56% of 390,000 active. AID 540317; also: nearly all actives have a fitted effect of over 70% in size
# Target sequence (P83916 whole entry, looked up): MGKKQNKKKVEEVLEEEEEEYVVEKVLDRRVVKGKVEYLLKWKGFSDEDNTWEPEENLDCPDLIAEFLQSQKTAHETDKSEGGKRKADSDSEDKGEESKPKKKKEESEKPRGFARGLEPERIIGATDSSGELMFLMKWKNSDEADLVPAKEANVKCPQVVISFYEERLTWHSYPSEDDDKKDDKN
#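 HP1-beta protein (50 nM final) preincubated 30 min at room temperature with biotinylated H3(1-18)K9me3 peptide (50 nM) in PBS pH 7.4, 0.01% Tween-20, then compound added for 30 min. AlphaScreen streptavidin donor/nickel chelate acceptor beads (10 ug/mL final), 30 min dark, luminescence read.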
# * = called active by the depositor; u = inconclusive; x = not tested or not shown; [ ] = another dose, or the depositor's remark. Calls follow the shape of the dose curve; as a rule, active = well fitted curve in the direction sought with a large enough effect; inconclusive = small, poorly fitted or top-dose-only effect, or another doubt; inactive = no such curve, though single readings can be large; an effect the other way counts as inactive or inconclusive. Potency is read from the fitted curve at half-maximal effect.
SMILES,G9a block,JMJD2A Tudor,GLS inh,BAZ2B inh,HP1b binding inh
CN(Cc1cccs1)C(=O)CSc1nc(N)cc(N)n1,-1%,79µM*,-2%,x,11%
COc1ccc(Cc2noc(CN3CCCN(C4Cc5ccccc5C4)CC3)n2)cc1OC,40µM*,-17%,0%,u,33%
CN1CC(c2ccccc2)C2(SC(=S)N(Cc3ccco3)C2=O)C12C(=O)Nc1ccccc12 (stereo not given),u,u,-5%,u,-3%
CCN1C(=O)NC(c2ccccc2)C1=O (stereo not given),-46%[59 µM],-21%,-1%,10%,26%
O=C(CCC(=O)c1cccs1)NCc1ccccc1Cl,x,-14%,2%,x,24%
COc1ccc(NC2=CC(=O)N(C)C2=O)cc1,-23%[59 µM],-15%,0%,-13%,32%
Cc1ccc(-n2ncc(C(=O)Nc3cc(Cl)ccc3Cl)c2C2CCNCC2)cc1,45µM*,u,-29%,-10%,11%
CSCCC(NS(=O)(=O)c1cccc(C(F)(F)F)c1)C(=O)Nc1ccccc1N1CCCC1 (stereo not given),8%[0.501 µM],u,16%,-34%,-13%
Cc1ccc(-c2ccc(=O)[nH]n2)cc1,14%[59 µM],-6%,4%,3%,30%
O=C(Nc1ccc(F)c(Cl)c1)c1cc(C2CCCCN2C(=O)c2ccc3c(c2)CCO3)on1 (stereo not given),x,x,4%,x,x
Cc1ccc(-c2nc(CS(=O)CC(=O)NCc3ccccc3)c(C)o2)cc1 (stereo not given),50µM*,-17%,3%,-21%,31%
CN(C(=O)CSc1cccc[n+]1[O-])c1ccccc1,x,2%,6%,x,36%
CCOc1ccc(N=C(NN)c2ccc3ccccc3n2)cc1,13µM*,50µM*,0%,40µM*,-1%[57 µM]
Cc1ccccc1-n1c(-c2ccc(=O)[nH]n2)n[nH]c1=S,18µM*,u,-5%,u,-2%
Cc1sc(NC(=O)C2=COCCO2)nc1-c1ccc(Br)cc1,8%[0.501 µM],-34%,-8%,-32%,-7%
COc1ccccc1-c1ccc2ncnc(NCCNC(C)=O)c2c1,1%[0.501 µM],x,x,x,x
CC(C)n1c(=O)c2oc3ccccc3c2n(CC(=O)Nc2ccccc2Cl)c1=O,3%[59 µM],8%,-10%,-3%,41%
Cc1ccsc1-c1nc(-c2ccccc2)c(-c2ccccc2)[nH]1,43%[12.7 µM],7%,0%,-2%,20%
CC(C)(NO)/C(=N\O)c1ccc(Cl)cc1,10µM*,40µM*,0%,56µM*,-8%
O=c1[nH]c2c(s1)C(c1ccccc1)C1C3CCC(C3)C1S2 (stereo not given),45µM*,-28%,2%,-22%,5%
COc1ccc(-c2nnc(C3CCN(S(=O)(=O)c4ccccc4)CC3)o2)cc1,40µM*,-12%,7%,-2%,34%
Cc1ccc(OCc2n[nH]c(=S)n2Cc2ccccc2)cc1,u,-28%,29%,-20%,20%
CCn1c(SCC(=O)c2cc(C)n(CC3CCCO3)c2C)nc2ccccc21 (stereo not given),18µM*,u,22%,u,-20%
O=C(/C=C/Nc1ccc(F)cc1Br)c1ccccc1,-5%,-21%,17%,-3%,23%
CCOC(=O)c1noc2ncn(CC(=O)Nc3ccccc3OC)c(=O)c12,9%[59 µM],-17%,-11%,-27%,10%[57 µM]
SMILES,G9a block,JMJD2A Tudor,GLS inh,BAZ2B inh,HP1b binding inh
CC1(C)CC(=O)C(=Cc2cn(CCC#N)nc2-c2ccc(F)cc2)C(=O)C1,10µM*,-3%,13%,-3%,48%
Nn1c(SCC(=O)Nc2ccc3c(c2)OCCO3)nnc1-c1cccnc1,54%,0%,-3%,-13%,23%
CCCC[C@]12Cc3ccccc3C(O1)c1c(c3ccccc3oc1=O)O2,u,x,x,1%[22.9 µM],x
O=C1OC(c2ccc(F)cc2)=C/C1=C\c1ccc([N+](=O)[O-])o1,10µM*,x,x,45µM*,x
COc1ccccc1C(=O)Oc1c(Sc2ccccc2)c(C)nn1-c1ccccc1,-28%[59 µM],28%,19%,26%,91%
CCN1C(=O)/C(=C2\SC(=S)N(NC(=O)c3ccccc3O)C2=O)c2ccccc21,16µM*,1.8µM*,u,25µM*,22µM*
O=C(CCS(=O)(=O)c1ccccc1)Nc1ccc(Cl)cn1,45µM*,-20%,0%,u,u
O=C(O)c1cccc2c1C(=O)c1ccccc1C2=O,u,-7%,5%,x,51%
CCOc1ccccc1CNC(=O)CN1C(=O)CCCc2ccccc21,6%[59 µM],-10%,-7%,-17%,23%
Cc1nnc(NC(=O)c2cc(-c3ccco3)nc3ccccc23)s1,40µM*,x,x,40µM*,x
Cc1nc(NC(=O)c2ccccc2)sc1-c1csc(NCc2ccco2)n1,u,u,23%,u,-5%
N#CC1=C(S)N(c2ccccc2)C(c2ccc(-c3cc(Cl)ccc3Cl)o2)NC1=O (stereo not given),u,-32%,-9%,50µM*,4%
Cc1n[nH]c(=S)n(NC(=O)CC(=O)Nn2c(=S)[nH]nc(C)c2=O)c1=O,0%,79µM*,u,40µM*,42%
CCCOc1ccc(/C=C2/C(=O)ON=C2C)cc1OCC,45µM*,-8%,4%,-8%,26%
CCOC(=O)c1sc(NC(=O)c2c(C)nn(Cc3ccccc3)c2C)cc1C,50µM*,-7%,1%,-2%,15%
CCCN(C(=O)Cn1ncc2c([nH]c3ccccc32)c1=O)c1ccc(F)cc1,-31%[59 µM],-17%,5%,-9%,25%
Cc1ccc(OCC(=O)N2CCN(S(=O)(=O)c3ccc(Cl)cc3)CC2)c([N+](=O)[O-])n1,40µM*,-15%,-12%,-6%,12%
CSc1ccc(CCNC(=O)CCc2c(C)nc3c4cccnc4nn3c2C)cc1,5%[59 µM],-13%,2%,-10%,29%
CN(C)c1ccc(C(CNC(=O)c2c(F)cccc2Cl)N2CCOCC2)cc1 (stereo not given),-38%[59 µM],-18%,25%,-19%,4%
NC(=O)/C=C\C(=O)Nc1cccc(C(F)(F)F)c1,10µM*,-12%,8%,-8%,16%
COc1cccc(/C=N/NC(=O)c2cnccn2)c1O,6%,-17%[11.4 µM],17%,79µM*,51%
C/C(=N/NS(=O)(=O)c1ccc(C)cc1)[C@H]1C[C@@H]1c1ccccc1,13µM*,4%,-3%,1%,43%
COC(=O)c1ccccc1NC(=O)CNCCc1ccc(OC)c(OC)c1,7.9µM*,25µM*,-4%,20µM*,-34%
CCCS(=O)(=O)NC(=O)C1(C)CCN(C(=O)c2nc(C)oc2C)C1 (stereo not given),x,x,2%,x,x

# Compound activity: PubChem, National Center for Advancing Translational Sciences (NCATS)
